Test results reported in the supplement of paper PMC6555819.

How the values were obtained:
Experiment in all cases: PBM binding z-score (relative to random genomic background probes); higher = stronger binding; sequences stand for … in GC…GCGATTGACAGCGTAGAATGAAGG
[1] = system: FXR:RXRa (NR concentration 270 nM, RXRa partner concentration 90 nM)
In short: (§1)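 Regression normalization was applied to scanned fluorescence from custom Agilent 4×180K protein-binding microarrays. Before scanning, arrays were incubated 1 h with ligand-free nuclear receptor dimers, and binding was detected with antibodies against each partner (one per run). Binding z-scores use the random background probes as reference.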

[2] = system: LXRa:RXRa (NR concentration 270 nM, RXRa partner concentration 90 nM)
In short: as §1

[3] = system: LXRa homodimer (NR concentration 270 nM)
In short: as §1

[4] = system: LXRb:RXRa (NR concentration 270 nM, RXRa partner concentration 90 nM)
In short: as §1

[5] = system: LXRb homodimer (NR concentration 270 nM)
In short: as §1

[6] = system: PPARa:RXRa (NR concentration 270 nM, RXRa partner concentration 90 nM)
In short: as §1

[7] = system: PPARg:RXRa (NR concentration 180 nM, RXRa partner concentration 90 nM)
In short: as §1

[8] = system: PPARg:RXRa 270nM:90nM, anti-RXR (NR concentration 270 nM, RXRa partner concentration 90 nM)
In short: as §1

[9] = system: PPARg:RXRa 30nM:10nM, anti-RXR (NR concentration 30 nM, RXRa partner concentration 10 nM)
In short: as §1

[10] = system: PPARg:RXRa 90nM:30nM, anti-RXR (NR concentration 90 nM, RXRa partner concentration 30 nM)
In short: as §1

[11] = system: PPARg:RXRa DBDmut IVT, anti-RXR (DBD mutation: RXRa K156A/R161A, NR concentration 270 nM, RXRa partner concentration 90 nM)
In short: as §1

[12] = system: PPARg:RXRa IVT, anti-PPARg (NR concentration 270 nM, RXRa partner concentration 90 nM)
In short: as §1

[13] = system: PPARg DBDmut:RXRa IVT, anti-PPARg (DBD mutation: PPARg1 K132A/R137A, NR concentration 270 nM, RXRa partner concentration 90 nM)
In short: as §1

[14] = system: PPARg DBDmut IVT, anti-PPARg (DBD mutation: PPARg1 K132A/R137A, NR concentration 270 nM)
In short: as §1

[15] = system: PPARg homodimer (NR concentration 180 nM)
In short: as §1

[16] = system: PXR:RXRa (NR concentration 270 nM, RXRa partner concentration 90 nM)
In short: as §1

[17] = system: PXR homodimer (NR concentration 270 nM)
In short: as §1

[18] = system: RARa:RXR (NR concentration 270 nM, RXRa partner concentration 90 nM)
In short: as §1

[19] = system: RARa homodimer (NR concentration 270 nM)
In short: as §1

[20] = system: RARb:RXRa (NR concentration 270 nM, RXRa partner concentration 90 nM)
In short: as §1

Sequence	PBM binding z-score [1]	PBM binding z-score [2]	PBM binding z-score [3]	PBM binding z-score [4]	PBM binding z-score [5]	PBM binding z-score [6]	PBM binding z-score [7]	PBM binding z-score [8]	PBM binding z-score [9]	PBM binding z-score [10]	PBM binding z-score [11]	PBM binding z-score [12]	PBM binding z-score [13]	PBM binding z-score [14]	PBM binding z-score [15]	PBM binding z-score [16]	PBM binding z-score [17]	PBM binding z-score [18]	PBM binding z-score [19]	PBM binding z-score [20]
TCTTGTAGATCAGCAGGTTATGAAAGCTGGCCAA	0.122	0.0807	-0.501	0.444	-0.22	0.665	-0.222	1.29	2.49	1.59	1.43	0.523	-0.144	0.592	-0.672	0.11	-0.253	0.383	-0.663	0.164
CCTACTGGGCCATCAGCTCATTGATATCAACGTT	-0.649	-0.431	-0.409	-0.655	-0.446	-0.141	0.457	0.344	-0.273	0.098	3.97	3.36	-0.394	-0.205	-0.413	-0.673	-0.788	-0.689	-0.576	-0.0601
GCTAGCGGGCCATTTGGGTCACTCAATGACGGGC	-0.0868	-0.0931	-0.975	-0.141	-0.972	1.26	0.395	0.262	-0.653	-0.112	1.3	1.48	-0.871	-1.28	-0.0904	0.246	-0.44	0.906	-1.07	1.26
ACTAGCAGGCTAAGTTTGGGTCACTCAAACAAAG	-0.0373	-0.132	-0.315	0.424	-0.557	1.28	-0.0855	0.315	-0.575	-0.155	0.316	0.557	-0.411	-0.519	-0.136	0.49	-0.438	1.31	-0.552	1.17
CCTACTGGGCCAAAGGTAATTGATTCCAATGCTC	-0.451	-0.199	-0.379	-0.0867	-0.845	3.66	8.76	7.99	6.87	8.72	5.36	4.68	0.0261	0.0447	0.234	-0.286	-0.264	-0.0121	-0.474	0.179
ATCTCTAGGTAAGAGTCAGTTCAGTGAAGAACGC	0.322	0.41	0.44	0.262	0.685	0.413	0.239	1.03	0.45	0.958	1.76	1.41	0.489	0.902	1.16	0.741	1.13	0.349	1.11	0.454
ATCGACAGGTCGACGAGGTGAGTATACACCGTTT	0.539	0.314	-0.541	0.288	-0.436	1.42	1.11	0.392	0.0912	-0.0285	-0.262	0.929	0.221	0.384	0.58	0.461	-0.437	1.54	0.5	1.53
ACTAGCAGGCCAAGTTTGGGTCACGCAAACAAAG	1.01	0.518	-0.2	1.33	-0.873	2.27	0.556	1.04	-0.0172	0.546	1.23	1.63	-0.285	-0.284	0.631	1.61	-0.0621	2.51	-0.0801	2.33
CGAACGAGGGCGTGAGTTGATAGCAAATGCCGAT	-0.128	-0.241	-0.781	-0.468	-0.878	0.0145	0.401	0.0824	-0.205	-0.084	0.665	0.126	-0.548	-1.21	-0.313	-0.163	-0.37	-0.268	-0.533	0.442
ATCTCTAGGTAACCAAGTTCAGTGCATGCCGAAC	0.755	1.14	0.876	0.833	0.777	1.38	0.901	0.936	0.401	0.474	3.99	3.29	0.293	0.732	0.815	2.2	2.24	1.03	0.856	1.37
CCTACTGGGCCATCAGGTCATTAATATCAACGTT	1.02	0.82	1.3	1.37	-0.00307	2.46	2.9	3.3	0.96	3.01	4.28	5.01	0.502	0.269	2.46	1.25	0.741	1.51	0.585	1.94
TCTGGCAGGCCAGAGGGTCACTCAAGAGGTACGG	1.24	1.09	-0.32	1.08	-0.89	2.4	0.868	1.48	0.732	1.23	0.0912	0.182	-0.722	-0.915	0.353	1.59	-0.371	2	-0.717	2.31
CTACCAAGGTGAAAAAGGTCGTTGATTACTATTC	1.22	1.45	0.405	1.86	-0.412	2.61	0.694	1.3	0.297	0.721	1.42	1.39	0.0289	-0.0502	0.878	2.31	1.09	2.56	0.555	2.02
CTCGAAAGGTCCGTTGAGGTGAGTATACGGATAA	0.973	-0.377	-0.421	-0.34	-0.666	0.249	-0.102	0.101	-0.184	-0.198	-0.499	0.457	0.113	-0.18	-0.594	0.156	-0.14	0.322	-0.439	1.12
GCTAGCAGGCCAATTGGGTCACTCAATGACGGGC	-0.057	-0.159	-0.545	-0.122	-1.32	1.83	1.01	1.14	-0.473	0.444	2.36	3.11	-0.977	-0.884	-0.0833	0.184	-0.704	0.585	-0.664	1.54
CCTATTAGGTGACCATAAGGGCAACCGAAGCTCG	0.883	0.519	-0.266	0.209	-0.299	1.81	1.73	1.56	0.344	0.657	5.2	4.27	0.935	-0.392	0.93	0.636	0.326	1.19	0.485	1.87
ACAGATAGGTGAGTGAAGGTAACTCAGCTGGACG	0.482	0.0886	-0.209	-0.39	-0.76	0.462	0.821	0.426	-0.17	0.325	1.53	1.14	0.306	-0.218	0.357	-0.303	-0.159	0.0919	-0.566	0.558
TCGAGTAGGTTAGGGACATTCAGAATGGCGTCGA	0.438	-0.314	-0.491	-0.146	-0.828	0.561	0.371	0.659	1.18	0.799	1.85	1.17	-0.378	-1.4	0.27	-0.0606	-0.414	0.186	-0.0818	0.661
GATACAGGGTCAAGGACAGAGTACGCGTATTGAT	6.59	4.45	0.185	4	0.413	5.54	5.7	5.61	2.93	4.51	3.11	3.89	1.4	0.618	2.51	3.92	0.786	4.72	1.69	4.52
